# Data as given in publication PMC9838217, “Structure of SALL4 zinc finger domain reveals link between AT-rich DNA binding and Okihiro syndrome”.
# Where a chain is given by its changes, count along the chain named.
# Columns and labels:
# Assay in all cases: HT-SELEX; high values mean tight binding
# Settings in all cases: protein: recombinant; vector His6-GST; dsDNA, one strand shown
# SALL4 ZFC4 WT (HT-SELEX) = biological target: T1, SALL4 ZFC4 WT (HT-SELEX) (Mus musculus, UniProt Q8BX22 870-940)
# T1 sequence: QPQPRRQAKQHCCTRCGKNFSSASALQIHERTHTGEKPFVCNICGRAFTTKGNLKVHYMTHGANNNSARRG
# Outline: (§1)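 Binding signal is defined as the fold change of each canonical k-mer's read fraction versus the initial random library. Selections used 1 µg of purified recombinant mouse SALL4 zinc finger cluster 4 (residues 870–940) with library DNA (1.5 µg first cycle, 200 ng later) in 100 µl of 10 mM Tris–HCl pH 7.5, 50 mM NaCl, poly(dI-dC) and DTT, for 10 min at room temperature, followed by Ni2+ bead capture, washing and PCR. Up to 6 such cycles were run in triplicate before MiSeq sequencing and 6-mer scanning.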
# [1] = biological target: T2, SALL4 ZFC4 R900W (HT-SELEX) (Mus musculus, UniProt Q8BX22 870-940, R900W)
# T2 sequence: T1 sequence with R31W
# Outline: as §1
# [2] = biological target: T3, SALL4 ZFC4 G921D (HT-SELEX) (Mus musculus, UniProt Q8BX22 870-940, G921D)
# T3 sequence: T1 sequence with G52D
# Outline: as §1
Sequence,binding signal (SALL4 ZFC4 WT (HT-SELEX)) [fold-change vs cycle 0],binding signal [1] [fold-change vs cycle 0],binding signal [2] [fold-change vs cycle 0]
ATACAG,1.33 ± 0.0931,1.41 ± 0.0818,1.36 ± 0.0886
CAGTAG,0.806 ± 0.0679,0.908 ± 0.0926,0.954 ± 0.0684
CCTGGA,0.496 ± 0.0295,0.556 ± 0.0141,0.647 ± 0.0202
ATATCC,1.52 ± 0.0519,1.43 ± 0.0827,1.37 ± 0.0764
ATCTGC,0.624 ± 0.0226,0.711 ± 0.0187,0.798 ± 0.0337
AGTACA,1.29 ± 0.0355,1.43 ± 0.0834,1.35 ± 0.0882
ATGCAC,0.606 ± 0.0179,0.667 ± 0.022,0.775 ± 0.052
AGGCAT,0.627 ± 0.0329,0.715 ± 0.0142,0.816 ± 0.0443
CCTTTA,1.31 ± 0.0506,1.47 ± 0.0755,1.33 ± 0.0771
AGTGAT,1.45 ± 0.0292,1.59 ± 0.0395,1.53 ± 0.097
ATTGGC,0.461 ± 0.0252,0.5 ± 0.0137,0.665 ± 0.0716
ATTAAT,6.27 ± 0.662,2.77 ± 0.256,2.34 ± 0.327
ACAAGG,0.796 ± 0.0489,0.976 ± 0.041,0.945 ± 0.0282
AAGTGA,1.34 ± 0.0271,1.52 ± 0.0501,1.42 ± 0.0562
CCTCTA,0.817 ± 0.034,0.915 ± 0.0455,0.953 ± 0.0421
ATCTCC,0.945 ± 0.0285,1.04 ± 0.0372,1.06 ± 0.0438
CCAAAC,0.6318 ± 0.0044,0.729 ± 0.0202,0.813 ± 0.0511
ATTGCA,1.16 ± 0.0389,1.12 ± 0.0435,1.18 ± 0.0324
CTCGAA,0.675 ± 0.0333,0.763 ± 0.0367,0.838 ± 0.0207
CTGGTA,0.8022 ± 0.00263,0.908 ± 0.0333,0.954 ± 0.0144
ATCGCA,0.515 ± 0.00556,0.522 ± 0.0161,0.667 ± 0.0619
GAATGC,0.632 ± 0.0438,0.728 ± 0.0366,0.816 ± 0.0183
GGTTCA,0.788 ± 0.0387,0.916 ± 0.0428,0.966 ± 0.0244
AGGGTG,0.486 ± 0.0118,0.567 ± 0.0247,0.648 ± 0.0341
ATAGTC,1.25 ± 0.0415,1.31 ± 0.0594,1.33 ± 0.0589
GATACA,1.33 ± 0.0706,1.39 ± 0.0615,1.37 ± 0.0715
AGCTCA,0.694 ± 0.0391,0.773 ± 0.0155,0.872 ± 0.0134
AATCCG,0.616 ± 0.0217,0.698 ± 0.0254,0.798 ± 0.0327
AAGACG,0.635 ± 0.0182,0.735 ± 0.023,0.815 ± 0.0404
GATAAC,1.49 ± 0.117,1.52 ± 0.136,1.44 ± 0.166
